A selection: hits, their analogues and other compounds. The true share with any hit is near 0.74%.
HMGR II inh: blocks class II HMG-CoA reductase of Enterococcus faecalis; purified E. faecalis HMGR, NADPH absorbance 340 nm kinetic; actives 0.41% (n = 190,000); inhibition, % at 10 µM;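 active = inhibition above a set limit, the median over all tested compounds plus 3 SD, cut at about 9.5% in these data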;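 note: enzyme runs in reverse so mevalonate oxidation gives rising NADPH absorbance; 0% = complete reaction with DMSO and 100% = background rate lacking mevalonate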
Redox H2O2 prof: compounds producing H2O2 with reducing agent – biochemical, NIH compound library profiling, artefact control for MLSCN library redox annotation, primary screen; AID 878; activation, % at 10 µM; actives 0.03% (n = 200,000); DTT-dependent redox cycling H2O2, phenol red/HRP absorbance; 100% = 100 µM peroxide control, 0% = buffer;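 active = activation of at least 50% relative to the plate's high and low controls in the primary single-dose screen; inactive = activation below 50%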;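 note: compound incubated with DTT at 0.8 mM final as the reducing agent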
Furin inhibitor: blocks human furin protease activity. purified furin, fluorogenic substrate cleavage. inhibition, % at 20 µM or 30 µM. actives 0.061% (n = 220,000). AID 463115; in the data active = inhibition above about 25%
pCIP destab: p/CIP protein destabilization. Q05BA5. F442A p/CIP-EGFP cells, EGFP fluorescence, 16 h. decrease of EGFP signal, % at 10 µM. actives 0.01% (n = 290,000). AID 1984;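 active = EGFP signal decrease of at least 30% at 10 µM or well 3 SD below plate mean, unless failing retest; inactive = the rest, including hits failing retest or dose response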
Target sequence (Q05BA5 1-1403): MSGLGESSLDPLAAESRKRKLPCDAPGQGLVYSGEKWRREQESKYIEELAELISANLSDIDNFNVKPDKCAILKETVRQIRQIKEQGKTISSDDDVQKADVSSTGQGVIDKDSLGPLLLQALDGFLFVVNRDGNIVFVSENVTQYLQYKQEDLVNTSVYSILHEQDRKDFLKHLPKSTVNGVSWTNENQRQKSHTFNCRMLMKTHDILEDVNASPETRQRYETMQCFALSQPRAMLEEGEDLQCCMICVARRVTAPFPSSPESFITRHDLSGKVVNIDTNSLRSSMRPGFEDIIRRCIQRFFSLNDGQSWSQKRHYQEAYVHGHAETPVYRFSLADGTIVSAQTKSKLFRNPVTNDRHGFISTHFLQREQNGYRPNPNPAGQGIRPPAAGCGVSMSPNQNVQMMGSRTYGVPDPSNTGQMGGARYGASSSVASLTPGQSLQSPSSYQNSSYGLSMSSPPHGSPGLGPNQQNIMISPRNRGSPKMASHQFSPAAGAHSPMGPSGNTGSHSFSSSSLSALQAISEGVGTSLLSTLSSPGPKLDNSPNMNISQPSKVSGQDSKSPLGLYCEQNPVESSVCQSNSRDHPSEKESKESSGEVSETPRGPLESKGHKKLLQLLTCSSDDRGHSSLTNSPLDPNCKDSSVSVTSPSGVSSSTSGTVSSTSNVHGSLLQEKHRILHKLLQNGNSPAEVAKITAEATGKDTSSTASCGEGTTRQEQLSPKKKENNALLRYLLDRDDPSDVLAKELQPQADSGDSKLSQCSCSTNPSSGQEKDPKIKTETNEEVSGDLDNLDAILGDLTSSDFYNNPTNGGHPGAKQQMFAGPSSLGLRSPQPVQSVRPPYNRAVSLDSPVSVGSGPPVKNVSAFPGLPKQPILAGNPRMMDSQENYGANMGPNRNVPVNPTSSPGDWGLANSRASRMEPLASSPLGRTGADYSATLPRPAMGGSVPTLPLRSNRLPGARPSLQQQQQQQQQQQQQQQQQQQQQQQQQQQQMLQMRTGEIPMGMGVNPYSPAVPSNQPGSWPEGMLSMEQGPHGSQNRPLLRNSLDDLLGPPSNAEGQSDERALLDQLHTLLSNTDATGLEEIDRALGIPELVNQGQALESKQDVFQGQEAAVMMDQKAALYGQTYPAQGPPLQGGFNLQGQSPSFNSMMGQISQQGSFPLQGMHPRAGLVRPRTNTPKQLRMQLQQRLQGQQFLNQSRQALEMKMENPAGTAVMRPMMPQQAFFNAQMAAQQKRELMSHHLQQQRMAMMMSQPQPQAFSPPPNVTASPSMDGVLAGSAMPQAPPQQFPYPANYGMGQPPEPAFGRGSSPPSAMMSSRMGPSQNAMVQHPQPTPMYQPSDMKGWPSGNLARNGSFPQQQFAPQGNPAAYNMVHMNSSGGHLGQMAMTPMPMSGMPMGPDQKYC
p97 ATPase inh: inhibitors of human p97 ATPase; P55072; recombinant p97 ATPase, Kinase-Glo ATP luminescence, 3 h; inhibition, % at 8 µM; actives 0.42% (n = 220,000); AID 1481; in the data active = inhibition above about 15%;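 note: 0% = DMSO vehicle and 100% = wells lacking enzyme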
Tb hexokinase: T. brucei hexokinase 1 inhibition. recombinant TbHK1, G6PDH-coupled NADH A340. inhibition, % at 10 µM. actives 0.11% (n = 220,000). AID 1430;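 active = inhibition of 50% or more in the single-dose primary screen; inactive = inhibition below 50%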
p97 confirm: confirmation of human p97 ATPase inhibitors; shares compounds with p97 ATPase inh; recombinant p97 ATPase, Kinase-Glo ATP luminescence; inhibition, % at 8 µM; actives 44% (n = 760); AID 1517;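 active = percent inhibition of p97 ATPase above a set limit, the primary screen's mean plus 3 SD, cut at about 15% in these data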;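 note: 0% = DMSO wells and 100% = wells lacking p97 protein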
Starred values were filed as active, the others as inactive; . = not tested or not shown.

SMILES	HMGR II inh	Redox H2O2 prof	Furin inhibitor	pCIP destab	p97 ATPase inh	Tb hexokinase	p97 confirm
COc1ccc2c(c1)c(/C=N/Nc1nc3ccccc3[nH]1)c(C)n2C	.	.	2	-13	33*	-52	11
COc1ccc(C(=O)Nc2nccs2)cc1[N+](=O)[O-]	-7	0	-10	-2	5	-10	.
Clc1ccc(-c2nnc(CSc3nnc(-c4cccs4)o3)o2)cc1	1	-3	-21	-4	-1	4	.
COc1ccccc1CNS(=O)(=O)c1ccc2c(c1)CC(C)N2C(=O)C1CCC1 (stereo not drawn)	.	.	.	-6	.	.	.
CCC(=O)N1CCN(c2nc3ccc(Br)cc3s2)CC1	.	.	.	0	.	.	.
COc1ccc(NC(=O)C(NC(C)=O)C(=O)NCc2ccccc2OC)cc1 (stereo not drawn)	-4	4	-22	3	2	-1	.
O=C(Oc1cccc2c(O)cccc12)c1ccccc1	1	-1	-1	-9	4	4	.
CC(C)(CC(=O)O)Cc1nc(-c2ccc(Cl)cc2)no1	-4	0	-1	8	19*	5	3
COc1cccc(C(=O)NCc2ccc3c(c2)cc(C)n3C)c1	-2	-9	-5	-13	20*	9	8
O=c1c2ccccc2nc2c3ccccc3c(Cl)nn12	-7	0	-22	-1	21*	-11	25*
C#CCOCCOCCOCCNc1nc(N2CCN(C(=O)[C@H]([C@@H](C)CC)n3cc(CCCN=C(N)N)nn3)CC2)nc(N2CCN(C(=O)[C@H](CCCCN)n3cc(CCCC)nn3)CC2)n1	-4	0	-9	3	9	20	.
CCOC(=O)c1ccc[n+](C(C)C(=O)c2ccc(-c3ccccc3)cc2)c1 (stereo not drawn)	3	0	-20	-18	4	7	.
CCCc1cc(=O)[nH]c(SCC(=O)Nc2ccc3c(c2)CCC3)n1	0	-10	-7	-12	15*	22	4
CC(C)Oc1ccc(C2CC(=O)N(c3cccc(Br)c3)C2=O)cc1 (stereo not drawn)	.	.	-4	-18	-8	0	.
O=C1/C(=C/C=C/c2ccco2)SC(=S)N1c1ccc(O)cc1	.	.	-4	-6	58*	17	31*
Cc1ccc(SCC(=O)NCC(C)C)cc1	-1	-2	-26	2	4	2	.
CC(C)(C)C(=O)Nc1sc(-c2ccccc2)cc1C(=O)O	.	.	-19	-1	18*	-33	3
COC(=O)CCCCC1SCC(NC(=O)c2ccccc2)C1=O (stereo not drawn)	-7	-1	-15	7	17*	8	4
C=CCN(CC=C)C(=S)Nc1ccc2nsnc2c1	-3	2	7	-8	18*	-2	4
Oc1ccccc1Nc1nc(NCc2ccccc2)c2ccccc2n1	-3	0	-20	2	26*	-14	31*
O=C(O)CCc1nc(-c2ccc(Cl)cc2)no1	-3	0	-23	9	20*	2	4
O=c1nc2ccccc2c2n1CC(CN1CCN(C(c3ccccc3)c3ccccc3)CC1)N2 (stereo not drawn)	0	0	-14	-11	2	-8	.
CC(C(=O)c1ccc(-c2ccccc2)cc1)[n+]1cccc(NC(=O)c2ccccc2)c1 (stereo not drawn)	.	.	-14	4	20*	-2	18*
O=C1/C(=C\c2ccccn2)SC(=S)N1Nc1ncc(C(F)(F)F)cc1Cl	-1	0	-1	-1	1	-8	.
COc1cc(SSc2cc(OC)cc([N+](=O)[O-])c2N)c(N)c([N+](=O)[O-])c1	.	.	-10	-3	-6	14	.
O=C(NN1C(=O)/C(=C/C=C/c2ccco2)SC1=S)c1ccncc1	.	.	1	1	40*	4	11
CCOc1ccc(N2CC(C(=O)Nc3ccc4c(c3)OCCO4)CC2=O)cc1 (stereo not drawn)	.	.	.	-13	.	.	.
CCOC(=O)CNC(=O)c1ccc2[nH]c3ccccc3c2c1	-3	0	10	2	15*	6	11
Cc1onc(-c2ccccc2)c1C(=O)NC(=S)NNC(=O)c1cc(-c2ccc(F)cc2)n[nH]1	.	.	-26	1	12	-24	.
N#CCCn1[nH]c(-c2ccccc2)cc1=O	-9	0	-27	4	22*	1	5
